The entries come from a sample that favours hits as a whole.
RMI FANCM FP – blocks RMI1/RMI2 complex binding to FANCM MM2 peptide | Fluorescence polarization, RMI core complex with F-MM2 peptide; hits give low values | FP signal (polarization) at 33 µM | hit rate 0.58% among 70,000 | AID 1159607; in the data active = FP signal below about 40
A number is an active result; . = inactive; ! = not confirmed by another sample.

SMILES | RMI FANCM FP
CN1C(=O)c2cccc(NC(=O)c3ccc(N(C)C)cc3)c2C1=O | .
O=C(O)c1cc(O)c2c(c1)[C@@H]([C@@H]1c3cc(C(=O)O)cc(O)c3C(=O)c3c(O[C@H]4O[C@H](CO)[C@@H](O)[C@H](O)[C@H]4O)cccc31)c1cccc(O[C@H]3O[C@H](CO)[C@@H](O)[C@H](O)[C@H]3O)c1C2=O | 34
O=C(O)c1cc(O)c2c(c1)C(=O)c1cc(O)cc(O)c1C2=O | .
Clc1cccnn1 | -3
O=C(Nc1ccc(S(=O)(=O)Nc2ncccn2)cc1)c1cnc2n(c1=O)CCS2 | 20
Nc1cc2c3c(c1)CCC(=O)N3CCC2 | 21
Cc1ccc(-n2ncc(C#N)c2N)c(C)c1 | .
N#C/C(=C\c1ccc(-c2cccc(C(F)(F)F)c2)o1)C(N)=S | .
O=C(COc1ccc(F)cc1)Nc1ccc2c(c1)CN(C(=O)c1ccco1)CC2 | .
Cc1ccc([N+](=O)[O-])c(C(=O)NN=C(N)c2ccccn2)c1 | .
O=C(Cc1ccc(F)cc1)NCCCn1nc(-c2ccc(Cl)cc2)ccc1=O | .
COC(=O)N1CCc2c(sc(NC(=O)c3ccc4ncsc4c3)c2C(N)=O)C1 | .
O=C(Nc1cccc(Cl)c1)c1ccc(Br)o1 | .
O=C(NC(=O)c1c(F)cccc1Cl)Nc1ccccc1C(=O)NCC1CC1 | .
CCN(CC)CCNc1nc2ccccc2[nH]1 | .
CCn1c(=NC(=O)c2ccccc2NS(=O)(=O)c2ccc(C)cc2)sc2cccc(Cl)c21 | .
COCCN(CCOC)S(=O)(=O)c1ccc(C(=O)Nc2nc3cc4c(cc3s2)OCO4)cc1 | .
CCCOc1ccc(-c2csc(NC(=O)c3ccc(F)cc3)n2)cc1 | .
COc1ccc(OC)c(Nc2nc(CC(N)=O)cs2)c1 | .
O=C(Nc1ccccc1)c1csc(-c2ccccc2)n1 | .
O=C(CSc1ccc(NC(=O)c2ccco2)nn1)Nc1ccc(F)c(F)c1 | .
CC(=O)Oc1ccccc1C(=O)O | .
CN1CCN(S(=O)(=O)c2ccc(NC(=S)NC(=O)/C=C/c3ccc(F)cc3)cc2)CC1 | .
COc1ccc(C)c2sc(N(CCN(C)C)C(=O)c3cc4cc([N+](=O)[O-])ccc4s3)nc12 | .
N#Cc1c(SCC(=O)c2ccc(O)c(O)c2)nc2c(c1-c1ccc(OCc3ccccc3)cc1)CCCC2 | 24
SMILES | RMI FANCM FP
O=C(CSc1nccn(-c2ccc3c(c2)OCCO3)c1=O)c1ccc(F)cc1 | .
CC1=NN(c2ccccc2)C(=O)/C1=C\c1cc(C)n(-c2ccccc2)c1C | .
N#C/C(=C\Nc1ccc(S(=O)(=O)N=C(N)N)cc1)c1nc(-c2ccc([N+](=O)[O-])cc2)cs1 | .
CC(=O)Nc1ccc2c(c1)C(=O)NC2=O | .
CCC[C@@H]1C[C@@H](C(=O)N[C@H]([C@H]2O[C@H](SC)[C@H](O)[C@@H](O)[C@H]2O)[C@H](C)O)N(C)C1 | .
C=CC1=C(C(=O)O)N2C(=O)[C@@H](NC(=O)C(=NO)c3csc(N)n3)[C@H]2SC1 | 34
Fc1ccc(CSc2nnc(-c3ccc(Cl)s3)o2)cc1 | .
O=C(c1ccccc1)c1ccc(OCC(O)CNc2ccc(F)cc2)cc1 (stereo not drawn) | .
COc1cc2c(cc1OC)CN(C(=O)CSc1nc3sc(C)c(C)c3c(=O)n1-c1ccccc1)CC2 | .
C[C@]12CCC3c4ccc(O)cc4CCC3C1CCC2=O (stereo partly drawn) | .
CC(C)C(=O)N1CCC2(CC1)NC(=O)NC2=O | .
CSc1ncc(Cl)c(C(=O)Nc2ccc(Br)cn2)n1 | .
Cn1c(-c2nc(C(=O)NN3CCOCC3)cs2)cc2ccccc21 | 3
Cc1c(C)c2c(c(C)c1O)CC[C@@](C)(CCC[C@H](C)CCC[C@H](C)CCCC(C)C)O2 | .
Cc1ccc(-c2csc(/C(C#N)=C/Nc3ccc(Cl)c(C(F)(F)F)c3)n2)cc1 | .
O=C(Nc1ccc(N2CCCCS2(=O)=O)cc1)c1cc(Cl)ccc1Cl | .
CS(=O)(=O)c1ncc(Br)c(C(=O)O)n1 | .
CCOc1ccccc1CN1C(=O)C2(SC(NC(C)=O)=NN2C(C)=O)c2cccc(Cl)c21 (stereo not drawn) | 22
CCOC(=O)c1[nH]c2c(c1C)C(=O)CCC2 | .
CC(=O)Nc1nnc(-c2ccc3c(c2)OCO3)o1 | .
C/C(=N\NC(=O)CCCC(=O)O)c1c(-c2ccccc2)c2cc(Cl)ccc2[nH]c1=O | .
COC(=O)Cn1c(=NC(=O)c2ccc(Br)s2)sc2cc(F)ccc21 | .
CCCOc1ccc(-c2cc(C(=O)N=Nc3c(O)[nH]c4ccccc34)[nH]n2)cc1 | .
O=C1C=CC(=NS(=O)(=O)c2ccc3ccccc3c2)C=C1 | .
Cc1cc(=O)oc2cc(NC(=O)CC(CC(=O)O)c3ccccc3)ccc12 (stereo not drawn) | .
SMILES | RMI FANCM FP
O=C(CCN1C(=O)S/C(=C\C=C\c2ccccc2)C1=O)Nc1nccs1 | .
Cc1c(C)c2c(c(C)c1O)CCC(C)(CN1CCN(c3cc(N4CCCC4)nc(N4CCCC4)n3)CC1)O2 (stereo not drawn) | .
Cc1nc(-n2nc(-c3ccco3)cc2NC(=O)COc2ccccc2F)[nH]c(=O)c1C | .
Cc1nc(-n2nc(-c3cccs3)cc2NC(=O)c2cc3ccccc3o2)[nH]c(=O)c1C | .
COc1ccc(Cc2nnc(N)o2)cc1 | .
CCOCCCN1COc2ccc3c(=O)c(-c4ccc(Cl)cc4)coc3c2C1 | .
CCc1ccc(C(=O)c2cn(CC(=O)Nc3ccc(C(C)C)cc3)c3ccccc3c2=O)cc1 | .
Cc1cc(NC(=O)CCN2C(=O)/C(=C3\SC(=S)N(CCC(=O)Nc4cc(C)on4)C3=O)SC2=S)no1 | 21
O=C(Nc1sc2ccccc2c(=O)c1-c1cccs1)c1ccc([N+](=O)[O-])cc1 | -19
COc1cccc(NC(=O)CN2CCN(Cc3nc(-c4ccc(F)cc4)cs3)CC2)c1 | .
O=C1C=CC(=NS(=O)(=O)c2ccc(F)cc2)C=C1 | 2
COC(=O)/C(C#N)=C\c1cc([N+](=O)[O-])ccc1N1CCCC1 | .
COCCCN1COc2ccc3cc(-c4cc(OC)ccc4OC)c(=O)oc3c2C1 | 35
CCOc1ccccc1NC(=O)c1ccc(S(=O)(=O)c2ccc(Br)cc2)nc1 | .
Cc1ccc(COc2cn(CC(=O)Nc3ccc4c(c3)OCCO4)c(CO)cc2=O)cc1 | .
O=C1C=CC(=NS(=O)(=O)c2cc([N+](=O)[O-])ccc2Cl)C=C1 | .
C=CCN1C(=O)C(C)(C)COc2cc(NC(=O)c3ccc(OCC)c(OCC)c3)ccc21 | .
O=C(NCCCCN1CCOC(c2ccccc2)C1)C(=O)NC1CC1 (stereo not drawn) | .
COc1ccc(S(=O)(=O)NCC(c2ccc(N(C)C)cc2)N2CCc3ccccc3C2)cc1OC (stereo not drawn) | .
CC(C)Oc1ccc(C(=O)Nc2nnc(-c3ccc4c(c3)OCO4)o2)cc1 | .
CCOC(=O)CSc1nc2ccccc2c(=O)n1NC(=O)CCc1c[nH]c2ccccc12 | .
COc1ccccc1N/C=C(\C#N)c1nc(-c2ccc(C)cc2C)cs1 | .
COc1cccc(CNC(=O)Cn2c(=O)n(Cc3ccccc3Cl)c(=O)c3nccnc32)c1OC | .
O=C1/C(=C/c2ccc(Cl)cc2)Oc2cc(O)ccc21 | .
Cc1ccc(N2C(=O)C=CC2=O)c([N+](=O)[O-])c1 | -7
O=[N+]([O-])c1ccccc1O[C@@H]1O[C@H](CO)[C@H](O)[C@H](O)[C@H]1O | .

Source: PubChem BioAssay (Small Molecule Screening Facility, UW Madison)
